An excerpt weighted towards active compounds, which were near 27% of everything screened.
sEH act – activators of human soluble epoxide hydrolase; P34913; purified human sEH enzymatic activity, activator screen; activation, % at 2 µM; 91,000 compounds, 0.04% hits; in the data active = activation above about 37%
CYP2C9 activ – CYP2C9 (human) activation; AID 1024; 96,000 compounds, 1.4% hits; recombinant CYP2C9, luciferin-H conversion, luminescence; stronger effect = higher value; factor 1 = untreated enzyme, 0 = blocked; P11712; activation factor at 5 µM;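 active = activation factor of 2 or more for CYP2C9 at a 5 µM dose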;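 also: 0 = sulfaphenazole-blocked wells and 1 = vehicle-only wells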
CYP2C9 inh – human CYP2C9 inhibition; P11712; CYP2C9 Supersomes, luciferin-H conversion, luminescence; inhibition, % at 5 µM; 96,000 compounds, 20% hits;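 active = blocking of liver enzyme CYP2C9 beyond about 50% at 5 µM, limit read from the data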
CYP2C19 inh – inhibitors of human CYP2C19. inhibition, % at 5 µM. 96,000 compounds, 21% hits. AID 778. P33261. CYP2C19 Supersomes, luciferin-H EGE luminescence, 30 min;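 active = CYP2C19 inhibition above a set limit at 5 µM in the primary screen, cut at about 50% in these data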;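 also: plate controls were negative control wells for no effect and 2.5 mM tranylcypromine positive control for full effect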
Target sequence (P33261 whole entry, looked up): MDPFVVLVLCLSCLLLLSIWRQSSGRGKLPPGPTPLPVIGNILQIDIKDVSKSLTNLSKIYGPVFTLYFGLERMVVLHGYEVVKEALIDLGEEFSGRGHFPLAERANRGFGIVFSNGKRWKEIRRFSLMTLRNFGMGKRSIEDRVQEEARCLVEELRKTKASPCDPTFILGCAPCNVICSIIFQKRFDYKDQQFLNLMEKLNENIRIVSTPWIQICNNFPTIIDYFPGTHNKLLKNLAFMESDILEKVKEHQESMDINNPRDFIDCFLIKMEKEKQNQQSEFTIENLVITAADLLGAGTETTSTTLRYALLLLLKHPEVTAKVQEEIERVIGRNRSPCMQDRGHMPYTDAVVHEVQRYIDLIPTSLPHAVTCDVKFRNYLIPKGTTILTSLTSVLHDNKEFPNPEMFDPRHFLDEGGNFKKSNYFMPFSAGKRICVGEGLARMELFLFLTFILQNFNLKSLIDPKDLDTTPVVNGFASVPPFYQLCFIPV
sEH inhibitor – inhibitors of human soluble epoxide hydrolase; P34913; recombinant human sEH enzymatic activity assay; inhibition, % at 2 µM; 91,000 compounds, 0.34% hits; AID 707; in the data active = inhibition above about 80%
CYP2C19 activ – increases human CYP2C19 enzyme activity; recombinant CYP2C19, luciferin-H EGE luminescence; stronger effect = higher value; 0 = fully inhibited enzyme, 1 = untreated enzyme; activation factor at 5 µM; 96,000 tested, under 10 active; AID 1025;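 active = activation factor of at least 2 at 5 µM in the primary screen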;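 also: 0 = wells with 2.5 mM tranylcypromine and 1 = vehicle-only wells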
Numbers without * were called inactive; nt = no result given.

SMILES	sEH act	CYP2C9 activ	CYP2C9 inh	CYP2C19 inh	sEH inhibitor	CYP2C19 activ
O=C(Cn1cccc1)N1CCN(c2ccc(F)cc2)CC1	-12	0.9	12	73*	11	0.3
CCO/C=N/c1c(C#N)c2c(c(=S)n1C)COC(C)(C)C2	27	0.5	49	66*	-29	0.3
COc1ccc(Br)c(/C=N/NC(=O)COc2ccc(-c3ccccc3)cc2)c1	-2	0.6	38	25	4	0.8
COCC(C)n1c(-c2ccc3c(c2)NC(=O)CO3)csc1=Nc1ccc(OC(F)F)cc1 (stereo unspecified)	-3	0.3	69*	16	2	0.8
CCN1CCN(c2ncnc3c2nnn3Cc2ccccc2)CC1	14	1	1	49	-12	0.5
O=C(NC1CCCCC1)N1CCN(c2ncccn2)CC1	-29	0.8	18	60*	29	0.4
COc1ccc2nc(SCC(=O)N3CCCCCC3)c(C#N)cc2c1	5	0.6	38	9	-3	0.9
Cc1ccc(NCCC(=O)c2ccc(Cl)cc2)cc1	-10	0.7	28	83*	10	0.2
CCC(C)c1ccccc1NC(=S)Nc1cccnc1 (stereo unspecified)	16	0.8	25	42	-17	0.6
CC1CCC2(CC1)NC(=O)c1ccccc1O2 (stereo unspecified)	11	0.8	22	93*	-11	0.1
CC(=O)Nc1ccccc1-c1nc2ccc(C(=O)N3CCN(c4ccccc4)CC3)cc2[nH]c1=O	-16	0.6	41	13	15	0.9
Cc1cc(C)c(C(=O)OCCNC(=O)c2cccnc2)cc1C	-2	0.3	71*	74*	3	0.3
CCC(=O)Nc1nc2ccccc2n1Cc1ccc(C)cc1	-4	0.7	33	81*	4	0.2
C=CCNC(=O)NC(=S)c1ccccc1	-2	1	-2	35	5	0.7
COc1ccc(Cn2nnnc2CN2CCc3ccccc32)cc1	-2	0.1	92*	99*	2	0
COC(=O)CSc1cc(C)nc2ccc(OC)cc12	11	0.9	12	30	-8	0.7
CC1CCc2c(sc(N)c2C(=O)OC(C)C)C1 (stereo unspecified)	-3	1.4	-44	10	1	0.9
O=C(NC1CCCc2ccccc21)c1cccc(S(=O)(=O)N2CCN(c3ccccc3)CC2)c1 (stereo unspecified)	-4	0.2	82*	34	6	0.7
Cc1nnc(SCCC(=O)Nc2nc(-c3ccccc3)ns2)s1	-2	0.6	40	53*	4	0.5
COc1ccc(C2/C(=C(\O)c3ccc4c(c3)OCCO4)C(=O)C(=O)N2CCCN(C)C)c(OC)c1 (stereo unspecified)	nt	1	4	2	nt	1
COc1ccc(C(=O)Nc2cc(OC)cc(OC)c2)cc1	6	1.1	-10	86*	-6	0.1
CC1CCCCN1C(=O)Cc1ccc(Cl)cc1 (stereo unspecified)	4	0.7	31	96*	0	0
Cn1c2c(c(=O)n(C)c1=O)C(c1ccc(Br)cc1)Nc1ccccc1O2 (stereo unspecified)	nt	0.3	65*	56*	nt	0.4
Clc1ccc(-c2nnc3cccc(Cl)n23)c(Cl)c1	9	1	4	39	-10	0.6
CCCCN(CCCC)Cc1cc2ccccc2c2c1COC2	1	0.7	29	4	-1	1
SMILES	sEH act	CYP2C9 activ	CYP2C9 inh	CYP2C19 inh	sEH inhibitor	CYP2C19 activ
CCN1CCN(Cc2ccc(NC(=O)Nc3cccs3)cc2)CC1	-19	1.2	-22	-30	19	1.3
CCOC(=O)c1c(N)sc(C(O)(C(F)(F)F)C(F)(F)F)c1-c1ccc(OC)cc1OC	-6	0.3	72*	55*	10	0.5
Cc1ccc(CS(=O)(=O)Cc2ccc(C(=O)NCc3ccccn3)o2)cc1	0	1	3	12	-1	0.9
Cn1nnnc1Sc1ncnc2scc(-c3ccccc3)c12	nt	0.3	66*	46	nt	0.5
O=C(CCOc1ccccc1)OCC(=O)c1cc2ccccc2o1	nt	0.4	65*	70*	nt	0.3
CCN1C(=O)/C(=C/c2cccs2)N(C)C1=S	4	0.5	51*	67*	-4	0.3
O=C(c1c(F)cccc1F)N1CCC(O)(c2cccnc2)CC1	13	0.8	21	32	-9	0.7

Bioassay records: PubChem BioAssay, several laboratories
